# Records with an inconclusive call do not appear. For part of these data: Entries with a potency or affinity are not part of this list. Active and inactive are the calls of the source. Where a SMILES comes first, the peptide text is derived from it. Bridges are numbered along the chain shown (N, C = ends). [ ]: non-standard residue; d: D form. The star is where a group is joined. Dab(CH2SO3H) = N[C@@H](CCNCS(=O)(=O)O)C(=O)O; X1 = CC[C@@H](C)CCCCC(=O)*; Dab = NCC[C@H](N)C(=O)O
# Legend:
# [1] = Ebola virus entry cell assay, ratio channel
# [2] = Ebola virus entry reporter assay, green channel fluorescence
# [3] = qHTS assay to identify small molecule inhibitors of chordoma cells - UCH-1 (AID 1259355; active means well fitted curve in the direction sought with a large enough effect; an effect the other way counts as inactive or inconclusive; further: on the % scale 0 is the no-effect control and ±100 the full control effect; nearly all actives have a fitted effect of over 55% in size); details: UCH-1 chordoma viability, CellTiter-Glo, 48 h, combination; series mostly up to 46.1 µM
# Outline: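 Screening used approved and investigational drugs in 15-point titration against 800 seeded cells per well. A fixed combination of auranofin with camptothecin, doxorubicin, rubitecan and topotecan followed compound addition, and growth was scored by CellTiter-Glo after 48hr.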
# [4] = qHTS assay to identify small molecule inhibitors of chordoma cells - UCH-2 (AID 1259356; active means well fitted curve in the direction sought with a large enough effect; an effect the other way counts as inactive or inconclusive; further: on the % scale 0 is the no-effect control and ±100 the full control effect); details: UCH-2 chordoma viability, CellTiter-Glo ATP luminescence, 48 h; series mostly up to 46.1 µM
# [5] = High-throughput drug toxicity screening in the BPDCN cell line Gen2.2 (AID 1224824; call rule not given here;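 further: cells exposed to compounds for 48 h before reading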); details: Gen2.2 BPDCN cells; at 45.8 µM (top of the series) unless noted
# Outline: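 Gen2.2, 500 cells/well, phenol red-free RPMI/10% FBS/Pen-Strep; 48 h cpd, 37 °C/5% CO2; CTG lum, 15 min RT. Norm: DMSO = 100%, bortezomib 9.2 uM final = 0%.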
# [6] = High-throughput drug toxicity screening in the BPDCN cell line Cal-1 (AID 1224825; call rule not given here); details: Cal-1 BPDCN cell viability, qHTS; at 45.8 µM (top of the series) unless noted
# Outline: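 CellTiter-Glo luminescence after 48 h compound exposure; percent activity scaled with DMSO as 100% and bortezomib (9.2 uM final) as 0%. Cal-1 cells seeded at 500/well in RPMI, 10% FBS, no phenol red.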
# [7] = qHTS assay for measurement of the activity of small molecule inhibitors on Zika virus induced Caspase-3 activity in human astrocytoma cells (AID 1224859; active means well fitted curve in the direction sought with a large enough effect; an effect the other way counts as inactive or inconclusive;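 further: plate controls were ZIKV-infected untreated cells for no effect and uninfected cells for full effect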); details: SNB-19 ZIKV-induced caspase-3/7, luminescence, 6 h; series mostly up to 45.7 µM
# Outline: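 SNB-19 astrocytoma cells, 250/well, pretreated 1 h with compounds, then Zika virus at 2 FFU/cell for 6 h at 37 C; Caspase-Glo 3/7 luminescence after 30 min; percent inhibition normalised to uninfected and infected controls.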
# [8] = qHTS Screen of the MIPE 4.0 Collection Against Ewings Sarcoma (RDES) (AID 1259252; active means well fitted curve in the direction sought with a large enough effect; an effect the other way counts as inactive or inconclusive;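 further: 100% = DMSO-treated cells and 0% = medium-only wells without cells; nearly all actives have a fitted effect of over 35% in size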); details: RD-ES Ewing sarcoma viability, CellTiter-Glo, 48 h; series mostly up to 45.8 µM
# Outline: (§1)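 Viability screen: 48 h incubation at 37C, 95% humidity, 5% CO2 with serially titrated compound, followed by CellTiter-Glo readout.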
# [9] = qHTS Screen of the MIPE 4.0 Collection Against Ewings Sarcoma (EW8) (AID 1259255; active means well fitted curve in the direction sought with a large enough effect; an effect the other way counts as inactive or inconclusive;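 further: 100% = DMSO-treated cells and 0% = medium-only wells without cells; nearly all actives have a fitted effect of over 35% in size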); details: EW8 Ewing sarcoma viability, CellTiter-Glo, 48 h; series mostly up to 45.8 µM
# Outline: as §1
smiles,measurement,setting,value
CN[C@@H](C)Cc1ccccc1,outcome,[1],inactive
CC[C@@H](C)CCCCC(=O)N[C@@H](CCNCS(=O)(=O)O)C(=O)N[C@H](C(=O)N[C@@H](CCNCS(=O)(=O)O)C(=O)N[C@H]1CCNC(=O)[C@H]([C@@H](C)O)NC(=O)[C@H](CCNCS(=O)(=O)O)NC(=O)[C@H](CCNCS(=O)(=O)O)NC(=O)[C@H](CC(C)C)NC(=O)[C@@H](CC(C)C)NC(=O)[C@H](CCNCS(=O)(=O)O)NC1=O)[C@@H](C)O (X1-[Dab(CH2SO3H)]T[Dab(CH2SO3H)][Dab][Dab(CH2SO3H)][dL]L[Dab(CH2SO3H)][Dab(CH2SO3H)]T; lactam 4-C),outcome,[1],inactive
Nc1nc(=O)n([C@@H]2CS[C@H](CO)O2)cc1F,outcome,[1],inactive
C[N+]1(C)[C@@H]2CC(OC(=O)C(O)(c3cccs3)c3cccs3)C[C@H]1[C@@H]1O[C@@H]12 (some centres undefined),outcome,[1],inactive
Nc1ccn([C@@H]2O[C@H](CO)[C@@H](O)C2O)c(=O)n1 (some centres undefined),outcome,[1],inactive
O=C(O[C@H]1CN2CCC1CC2)N1CCc2ccccc2[C@@H]1c1ccccc1,AC50,[1],7.94 µM (active)
CN1C(=O)CC(=O)N(c2ccccc2)c2cc(Cl)ccc21,outcome,[2],inactive
same,outcome,[1],inactive
same,outcome,[3],inactive
CCCCC[C@H](O)/C=C/[C@@H]1[C@H]2C/C(=C/CCCC(=O)O)O[C@H]2C[C@H]1O,outcome,[1],inactive
OC[C@H]1O[C@@H](n2cnc3c2NC=NC[C@H]3O)C[C@@H]1O,outcome,[1],inactive
CC(C)C[C@H]1C(=O)N2CCC[C@H]2[C@]2(O)O[C@](NC(=O)[C@@H]3C=C4c5cccc6[nH]c(Br)c(c56)C[C@H]4N(C)C3)(C(C)C)C(=O)N12,outcome,[2],inactive
same,outcome,[1],inactive
CCC[C@@H]1C[C@@H](C(=O)N[C@@H]([C@H]2O[C@H](SC)[C@H](O)[C@@H](O)[C@H]2O)[C@H](C)Cl)N(C)C1,outcome,[1],inactive
Nc1ccn([C@@H]2CS[C@H](CO)O2)c(=O)n1,outcome,[1],inactive
CC(=O)N=c1sc(S(N)(=O)=O)nn1C,outcome,[1],inactive
COc1cc([C@@H]2c3cc4c(cc3[C@@H](O[C@@H]3O[C@@H]5CO[C@@H](c6cccs6)O[C@@H]5[C@H](O)[C@@H]3O)[C@H]3COC(=O)[C@H]23)OCO4)cc(OC)c1O,outcome,[1],inactive
CN=C1CN(O)C(c2ccccc2)=c2cc(Cl)ccc2=N1,outcome,[2],inactive
same,AC50,[1],12.6 µM (active)
same,outcome,[3],inactive
same,outcome,[4],inactive
CC(=O)NCCCS(=O)(=O)O,outcome,[2],inactive
same,outcome,[1],inactive
O=C1[O][Bi][O]c2ccccc21,outcome,[2],inactive
same,outcome,[1],inactive
CC(=O)S[C@@H]1CC2=CC(=O)CC[C@]2(C)[C@H]2CC[C@@]3(C)[C@@H](CC[C@@]34CCC(=O)O4)[C@H]12,outcome,[1],inactive
CSCC[C@H](NC(=O)[C@H](Cc1ccc(OS(=O)(=O)O)cc1)NC(=O)[C@@H](N)CC(=O)O)C(=O)NCC(=O)N[C@@H](Cc1c[nH]c2ccccc12)C(=O)N[C@@H](CCSC)C(=O)N[C@@H](CC(=O)O)C(=O)N[C@@H](Cc1ccccc1)C(N)=O,outcome,[1],inactive
Cc1c(N)nc([C@H](CC(N)=O)NC[C@H](N)C(N)=O)nc1C(=O)N[C@H](C(=O)N[C@H](C)[C@@H](O)[C@H](C)C(=O)N[C@H](C(=O)NCCc1nc(-c2nc(C(=O)NCCCCN=C(N)N)cs2)cs1)[C@@H](C)O)[C@@H](O[C@@H]1O[C@@H](CO)[C@@H](O)[C@H](O)[C@@H]1O[C@H]1O[C@H](CO)[C@@H](O)[C@H](OC(N)=O)[C@@H]1O)c1cnc[nH]1,outcome,[1],inactive
CO[C@H]1C=CO[C@@]2(C)Oc3c(C)c(O)c4c(O)c(c5c(c4c3C2=O)=NC2(CCN(CC(C)C)CC2)N=5)NC(=O)/C(C)=C\C=C/[C@H](C)[C@H](O)[C@@H](C)[C@@H](O)[C@@H](C)[C@H](OC(C)=O)[C@@H]1C,outcome,[2],inactive
same,outcome,[1],inactive
CO[C@@H]1[C@@H](O[C@@H]2O[C@H](C)[C@@H](O[C@H]3C[C@@](C)(O)[C@@H](O)[C@H](C)O3)[C@H](N(C)C)[C@H]2O)[C@@H](CC=O)C[C@@H](C)[C@@H](O[C@@H]2CC[C@H](N(C)C)[C@@H](C)O2)/C=C/C=C/C[C@@H](C)OC(=O)C[C@H]1O,AC50,[1],11.2 µM (active)
C=C1C(=C/C=C2\CCC[C@]3(C)[C@@H]([C@H](C)CCCC(C)(C)O)CC[C@@H]23)C[C@@H](O)C[C@@H]1O,outcome,[1],inactive
CC(C)C[C@H](CN)CC(=O)O,outcome,[2],inactive
same,outcome,[1],inactive
same,"cell viability, % of control (lower = more cytotoxic)",[5],401%
same,viability (% of control),[6],132%
same,outcome,[7],inactive
same,Potency,[8],inactive
same,outcome,[9],inactive

# — PubChem BioAssay (NCATS)
